Test results from PubChem BioAssay.
The source made the active and inactive calls.

Tests used:
[1] = binders of probe aFSTL3 on microarray, primary screen, stem cell growth factor project, biochemical, small-molecule microarray, fluorescence 635/667 (AID 1064); details: higher = more signal;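 also: measures binding of the biotinylated anti-FSTL3 antibody to printed compounds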
[2] = binders from COS7 lysate, DM2A8 probe, primary screen, torsin A project, cell lysate, small-molecule microarray, fluorescence 635/667 (AID 1065); details: higher = more signal, COS7 lysate expressing mutant human TOR1A
[3] = binders of probe aFGF2 on microarray, primary screen, stem cell growth factor project, biochemical, small-molecule microarray, fluorescence 635/667 (AID 1067); details: higher = more signal;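 also: measures binding of biotinylated aFGF2 protein to printed compounds on slides; z-score merges feature fluorescence and signal-to-noise across triplicate slides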
[4] = binders of probe aFGF10 on microarray, primary screen, stem cell growth factor project, biochemical, small-molecule microarray, fluorescence 635/667 (AID 1071); details: higher = more signal;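 also: score merges 667 nm spot intensity and signal to noise from triplicate slides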
[5] = molecular target: Neurogenic locus notch homolog protein 2 (Homo sapiens) (UniProt Q04721); assay: Notch2 binders on small-molecule microarrays, primary screen, biochemical, small-molecule microarray, 635 nm fluorescence, stem cell growth factors (AID 1073); details: Notch2 binding, higher = more signal
Chain of Neurogenic locus notch homolog protein 2 (Homo sapiens) (Q04721 whole entry, looked up, canonical isoform): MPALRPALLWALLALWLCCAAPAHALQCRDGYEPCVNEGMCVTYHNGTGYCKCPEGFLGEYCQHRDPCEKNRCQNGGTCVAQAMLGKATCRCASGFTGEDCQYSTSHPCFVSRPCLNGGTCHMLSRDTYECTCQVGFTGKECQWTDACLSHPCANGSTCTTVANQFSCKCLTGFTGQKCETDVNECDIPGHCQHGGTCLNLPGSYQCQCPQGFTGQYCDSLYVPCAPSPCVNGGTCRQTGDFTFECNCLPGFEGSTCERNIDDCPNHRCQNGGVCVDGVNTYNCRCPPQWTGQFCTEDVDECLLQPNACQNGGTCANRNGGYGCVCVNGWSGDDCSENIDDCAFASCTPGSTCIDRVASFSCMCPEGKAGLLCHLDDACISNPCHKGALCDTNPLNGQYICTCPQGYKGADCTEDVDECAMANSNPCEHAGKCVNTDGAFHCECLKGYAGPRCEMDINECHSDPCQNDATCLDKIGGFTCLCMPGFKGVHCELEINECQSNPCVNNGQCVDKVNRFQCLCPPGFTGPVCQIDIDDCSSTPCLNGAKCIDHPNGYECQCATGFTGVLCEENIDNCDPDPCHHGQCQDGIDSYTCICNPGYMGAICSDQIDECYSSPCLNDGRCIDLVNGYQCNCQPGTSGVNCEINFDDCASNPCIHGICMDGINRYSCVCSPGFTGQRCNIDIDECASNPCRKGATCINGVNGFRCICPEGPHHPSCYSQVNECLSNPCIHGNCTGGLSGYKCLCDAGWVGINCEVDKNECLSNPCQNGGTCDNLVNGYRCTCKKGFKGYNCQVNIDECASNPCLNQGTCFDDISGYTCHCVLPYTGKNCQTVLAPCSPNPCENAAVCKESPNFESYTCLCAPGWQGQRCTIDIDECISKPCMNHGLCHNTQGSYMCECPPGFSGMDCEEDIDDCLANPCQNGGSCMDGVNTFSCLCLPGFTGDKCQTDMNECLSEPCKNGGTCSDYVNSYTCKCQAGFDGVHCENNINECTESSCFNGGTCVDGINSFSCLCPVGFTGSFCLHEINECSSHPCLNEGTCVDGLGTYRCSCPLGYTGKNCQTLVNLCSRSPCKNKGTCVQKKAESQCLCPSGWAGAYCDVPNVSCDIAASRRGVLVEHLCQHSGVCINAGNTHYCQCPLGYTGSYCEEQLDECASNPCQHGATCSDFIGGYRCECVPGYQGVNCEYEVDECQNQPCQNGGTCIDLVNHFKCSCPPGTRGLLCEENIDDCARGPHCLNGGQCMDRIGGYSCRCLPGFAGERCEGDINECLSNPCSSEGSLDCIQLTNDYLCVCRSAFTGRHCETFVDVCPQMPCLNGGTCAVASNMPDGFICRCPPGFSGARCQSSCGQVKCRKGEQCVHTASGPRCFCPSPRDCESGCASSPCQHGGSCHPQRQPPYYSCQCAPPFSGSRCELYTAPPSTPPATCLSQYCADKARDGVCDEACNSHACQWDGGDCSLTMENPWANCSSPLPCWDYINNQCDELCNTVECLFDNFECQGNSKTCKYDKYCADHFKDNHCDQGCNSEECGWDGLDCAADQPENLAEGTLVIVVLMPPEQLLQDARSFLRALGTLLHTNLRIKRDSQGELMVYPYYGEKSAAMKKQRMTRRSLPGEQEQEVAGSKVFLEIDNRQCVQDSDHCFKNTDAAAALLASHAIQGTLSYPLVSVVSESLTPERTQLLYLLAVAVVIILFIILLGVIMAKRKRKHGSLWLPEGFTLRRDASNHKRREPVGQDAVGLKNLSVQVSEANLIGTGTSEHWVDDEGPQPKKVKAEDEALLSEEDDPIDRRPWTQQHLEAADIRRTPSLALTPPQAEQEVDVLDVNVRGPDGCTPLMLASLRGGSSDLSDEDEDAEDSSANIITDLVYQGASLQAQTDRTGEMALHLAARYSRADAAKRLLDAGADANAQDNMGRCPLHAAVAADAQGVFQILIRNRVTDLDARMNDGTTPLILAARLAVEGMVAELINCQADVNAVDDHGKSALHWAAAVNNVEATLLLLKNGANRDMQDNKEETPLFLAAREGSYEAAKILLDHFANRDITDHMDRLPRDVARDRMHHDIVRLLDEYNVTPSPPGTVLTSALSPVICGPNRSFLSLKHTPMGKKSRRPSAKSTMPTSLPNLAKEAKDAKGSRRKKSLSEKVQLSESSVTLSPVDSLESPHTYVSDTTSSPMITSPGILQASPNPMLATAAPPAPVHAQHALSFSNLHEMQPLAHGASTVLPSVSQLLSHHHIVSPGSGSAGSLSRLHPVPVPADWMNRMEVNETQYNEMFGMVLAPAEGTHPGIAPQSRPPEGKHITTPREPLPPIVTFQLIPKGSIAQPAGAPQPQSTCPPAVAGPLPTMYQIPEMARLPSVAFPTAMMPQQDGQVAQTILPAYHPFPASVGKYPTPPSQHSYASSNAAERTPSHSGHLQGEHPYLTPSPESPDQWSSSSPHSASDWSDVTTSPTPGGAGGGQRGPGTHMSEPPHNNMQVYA

[6] = molecular target: Pro-neuregulin-1, membrane-bound isoform (Homo sapiens) (UniProt Q02297); assay: NRG1 binders on small-molecule microarrays, primary screen, psychiatric disease protein project, biochemical, small-molecule microarray, fluorescence 635/667 (AID 1075); details: NRG1 binding, 635 nm fluorescence, higher = more signal;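 also: score combines 667 nm spot fluorescence with signal to noise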
Chain of Pro-neuregulin-1, membrane-bound isoform (Homo sapiens) (Q02297 whole entry, looked up, the tested form may be a part, canonical isoform): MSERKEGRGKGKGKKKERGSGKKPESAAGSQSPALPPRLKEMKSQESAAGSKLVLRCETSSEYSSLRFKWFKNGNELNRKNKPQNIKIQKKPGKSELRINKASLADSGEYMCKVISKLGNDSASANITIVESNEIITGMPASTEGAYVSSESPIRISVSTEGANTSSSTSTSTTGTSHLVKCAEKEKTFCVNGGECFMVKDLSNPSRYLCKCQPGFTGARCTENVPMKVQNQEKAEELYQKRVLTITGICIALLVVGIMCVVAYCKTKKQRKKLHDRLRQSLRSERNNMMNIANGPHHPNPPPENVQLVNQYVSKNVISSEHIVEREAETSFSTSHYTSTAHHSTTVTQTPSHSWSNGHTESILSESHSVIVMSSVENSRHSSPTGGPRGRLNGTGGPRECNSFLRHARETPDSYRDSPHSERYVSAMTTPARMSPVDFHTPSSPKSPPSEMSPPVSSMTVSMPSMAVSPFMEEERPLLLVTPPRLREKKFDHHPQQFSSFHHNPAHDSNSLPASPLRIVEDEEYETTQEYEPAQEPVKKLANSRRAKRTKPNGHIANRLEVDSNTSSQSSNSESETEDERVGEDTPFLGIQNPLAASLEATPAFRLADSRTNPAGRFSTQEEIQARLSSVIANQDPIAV

[7] = system: Neuregulin-1 EGF-like domain; assay: binders of neuregulin-1 EGF-like domain, primary screen, biochemical, small-molecule microarray, 635 nm fluorescence (AID 1081); details: small-molecule microarray binding, higher = more signal;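 also: binding of the protein to compounds printed on small-molecule microarray slides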
[8] = FRG1 promoter luciferase signal modulators, primary screen, FRG1 inhibition for FSHD, cell-based, C2C12 myotubes, firefly/Renilla luciferase, luminescence (AID 1084); details: higher = more signal, called active from +8 up or from −8 down
[9] = binders of probe aFST on microarray, primary screen, stem cell growth factor project, biochemical, small-molecule microarray, fluorescence 635/667 (AID 1086); details: higher = more signal;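 also: score merges 667 nm fluorescence with signal-to-noise of each printed compound spot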
[10] = binders of probe aHhip on microarray, primary screen, stem cell growth factor project, biochemical, small-molecule microarray, fluorescence 635/667 (AID 1087); details: higher = more signal;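 also: score merges spot fluorescence at 667nm with spot signal to noise ratio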
[11] = system: PRMT1 (protein arginine N-methyltransferase 1); assay: PRMT1 binders on small-molecule microarrays, primary screen, biochemical, small-molecule microarray, 635 nm fluorescence (AID 1088); details: small-molecule microarray binding, higher = more signal;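 also: binding of Prmt1 protein to compounds spotted on small-molecule microarray slides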
[12] = yeast growth modulation, basal conditions, primary screen, YJM789 clinical isolate, OD600, 24 h (AID 1089);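 also: growth of clinical yeast isolate S. cerevisiae YJM 789 seeded 1000 cells per well; test concentration not given here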; details: S. cerevisiae YJM789 growth, higher = more signal, called active from +8 up or from −8 down
[13] = fission yeast growth modulation, primary screen, strain 972, OD600, 24 h, no modulator (AID 1090);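 also: basal condition with compound alone and no growth modifier present; test concentration not given here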; details: S. pombe 972 growth, higher = more signal, called active from +8 up or from −8 down
[14] = S. cerevisiae growth modulation with rapamycin, primary screen, strain BY4716, OD600, 96 h (AID 1091); details: higher = more signal, called active from +8 up or from −8 down; also: test concentration not given here
[15] = molecular target: Torsin-1A-interacting protein 2 (Homo sapiens) (UniProt Q8NFQ8); assay: LULL1 binders on small-molecule microarray, primary screen, cell lysate, human LULL1 lysate, 635/667 nm fluorescence (AID 1092); details: hLULL1 lysate binding, 635 nm fluorescence, higher = more signal;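 also: probe is lysate of COS7 cells overexpressing human LULL1; score merges per-feature 667 nm fluorescence with signal-to-noise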
Chain of Torsin-1A-interacting protein 2 (Homo sapiens) (Q8NFQ8 whole entry, looked up): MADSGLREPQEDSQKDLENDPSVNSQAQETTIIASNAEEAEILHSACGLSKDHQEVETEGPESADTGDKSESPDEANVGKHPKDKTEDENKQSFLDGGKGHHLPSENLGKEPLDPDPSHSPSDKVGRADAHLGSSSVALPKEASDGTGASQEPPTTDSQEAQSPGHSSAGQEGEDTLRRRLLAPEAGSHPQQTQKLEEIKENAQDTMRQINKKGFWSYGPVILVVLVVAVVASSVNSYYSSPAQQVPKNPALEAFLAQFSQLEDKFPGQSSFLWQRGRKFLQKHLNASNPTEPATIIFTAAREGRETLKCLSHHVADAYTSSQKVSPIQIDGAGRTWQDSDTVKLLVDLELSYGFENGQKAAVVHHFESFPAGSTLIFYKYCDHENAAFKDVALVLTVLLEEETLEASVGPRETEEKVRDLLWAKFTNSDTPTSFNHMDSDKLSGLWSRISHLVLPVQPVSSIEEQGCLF

[16] = E. coli growth modulation, two-sided OD650, primary screen, E. coli filamentation project, strain DRC41, 24 h (AID 1093); details: OD650, 24 h, higher = more signal, called active from +8 up or from −8 down;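 also: MC1000 strain lacking acrAB efflux and sulA so SOS filamentation is blocked; test concentration not given here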
[17] = small-molecule microarray binders of probe aLefty2, primary screen, biochemical, biotinylated probe, 635/667 nm fluorescence (AID 1094); details: higher = more signal;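 also: score merges spot fluorescence near 667 nm with spot signal-to-noise ratio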
[18] = system: Noggin (protein binding on small-molecule microarray); assay: Noggin binders on small-molecule microarray, primary screen, biochemical, 635/667 nm fluorescence (AID 1095); details: 635 nm fluorescence, higher = more signal;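 also: score merges 667 nm feature fluorescence with signal to noise over triplicate slides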
[19] = molecular target: Neurogenic locus notch homolog protein 3 (Homo sapiens) (UniProt Q9UM47); assay: NOTCH3 binders on small-molecule microarray, primary screen, biochemical, 635/667 nm fluorescence (AID 1096); details: NOTCH3 binding, 635 nm fluorescence, higher = more signal
[20] = small-molecule microarray binders of probe aEGFR, primary screen, biochemical, biotinylated probe, 635/667 nm fluorescence (AID 1097); details: higher = more signal;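 also: probe is a biotinylated anti-EGFR antibody binding compounds printed on slides; score combines fluorescence near 667 nm and signal to noise of each spot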

Row | Compound | composite z-score [1] | composite z-score [2] | composite z-score [3] | composite z-score [4] | composite z-score [5] | composite z-score [6] | composite z-score [7] | z-score [8] | composite z-score [9] | composite z-score [10] | composite z-score [11] | z-score [12] | z-score [13] | z-score [14] | composite z-score [15] | z-score [16] | composite z-score [17] | composite z-score [18] | composite z-score [19] | composite z-score [20]
1 | COc1ccc([Si](C)(C)[C@H]2[C@H](CCO)O[C@@]3(C(=O)N(Cc4cccc(N5C(=O)c6ccccc6Oc6ccccc65)c4)c4ccccc43)[C@@H]2C)cc1 | 0.115 | -0.672 | -0.0645 | 0.462 | 0.139 | 0.962 | 1.02 | -1.19 (inactive) | -0.278 | -0.132 | 0.891 | 2.14 (inactive) | -0.506 (inactive) | 23.1 (active) | 1.51 | 1.03 (inactive) | -0.118 | -0.202 | 0.451 | -0.108
2 | O=C1O[C@@H](c2ccccc2)[C@@H](c2ccccc2)N2[C@@H](c3ccc(OCCO)cc3)[C@]3(C(=O)Nc4ccc(C#CC5(O)CCCCCC5)cc43)[C@@H](C(=O)O)[C@H]12 | 0.0507 | 0.733 | -0.0579 | 0.635 | 0.456 | 1.24 | 1.07 | 0.259 (inactive) | 0.193 | 0.0176 | 1.35 | 2.79 (inactive) | -0.256 (inactive) | 0.757 (inactive) | 2.64 | 2.21 (inactive) | -0.166 | 0.674 | 0.743 | -0.0828
3 | [N-]=[N+]=Nc1ccccc1C[C@@]1(C(=O)NCc2ccccc2)N=C(c2ccc(OCCCO)cc2)O[C@@H]1c1ccccc1N=[N+]=[N-] | 0.581 | 0.504 | 0.0678 | 1.04 | 1.09 | 0.966 | 1.06 | -1.24 (inactive) | 0.602 | -0.175 | 1.58 | -0.642 (inactive) | -0.468 (inactive) | 5.27 (inactive) | 1.69 | 0.0498 (inactive) | 0.469 | 1.2 | 0.762 | 0.0883
4 | C=CCNC(=O)[C@H]1[C@@H]2C(=O)O[C@@H](c3ccccc3)[C@@H](c3ccccc3)N2[C@@H](c2ccc(OCCO)cc2)[C@]12C(=O)Nc1ccccc12 | -0.0085 | 0.586 | 0.083 | 0.331 | -0.353 | 1.65 | 1.13 | -2.89 (inactive) | -0.189 | -0.613 | 1.18 | 1.24 (inactive) | 0.259 (inactive) | 2.84 (inactive) | 3.36 | 1.35 (inactive) | -0.0785 | 0.167 | 0.457 | -0.194
5 | CCCNC(=O)[C@@]1(c2ccc([N+](=O)[O-])cc2)CC(=O)N(C(C)C)[C@@H]1c1ccc(CO)cc1 | 0.829 | -0.22 | -0.111 | -0.904 | -1.73 | 0.0532 | 0.843 | -0.558 (inactive) | -1.14 | -0.0618 | -0.854 | -0.836 (inactive) | -1 (inactive) | -0.594 (inactive) | 1.41 | 0.353 (inactive) | -0.268 | -1.27 | -0.124 | -0.278
6 | C=CC[C@@]1(C(=O)OC)N=C(c2ccc(OCCCO)cc2)O[C@@H]1c1ccccc1N=[N+]=[N-] | 0.172 | -0.0701 | 0.0555 | 0.256 | 1.47 | 1.49 | 1.44 | 1.54 (inactive) | 0.587 | 0.154 | 1.54 | -0.777 (inactive) | -0.713 (inactive) | 1.35 (inactive) | 3.05 | 0.643 (inactive) | 0.346 | 1.14 | 1.07 | 0.118
